The nature of test [1]: ATG_NF_kB_CIS: Attagene CIS-FACTORIAL HepG2 Assay for human Nuclear Factor Kappa B (NF-kB) (AID 2282991). Conditions: HepG2 Attagene cis-factorial NF-kB reporter mRNA; actives raise or lower the signal. The method, boiled down:
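Endpoint from a 52-component multiplexed HepG2 reporter panel: cis-regulated transcription units transiently transfected, 24 h dosing, reporter mRNA quantified by RT-PCR and capillary electrophoresis, scored as increase or decrease against DMSO.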

A short description of test [2]: ATG_Oct_MLP_CIS: Attagene CIS-FACTORIAL HepG2 Assay for human Octamer-Binding Transcription Factor (Oct) (AID 2282993). The conditions noted are these: HepG2 Attagene cis-factorial Oct reporter, mRNA; actives raise or lower the signal. The method, boiled down:
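Read-out: reporter mRNA via RT-PCR plus capillary electrophoresis of 6-FAM-labelled fragments. Transiently transfected HepG2, 24 h exposure, endogenous TF activity on cis elements. Gain or loss of signal fitted relative to DMSO.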

Test [3] has as its target human Peroxisome Proliferator-activated Receptor delta (PPARd), PPARD (gene 5467) (UniProt Q03181). Description: ATG_PPARd_TRANS: Attagene TRANS-FACTORIAL HepG2 Assay for human Peroxisome Proliferator-activated Receptor delta (PPARd) (AID 2283002; active = hit-call score of the fitted dose curve at least 0.9, where 1 is the maximum). The method, boiled down:
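HepG2 cells transiently transfected with GAL4-UAS multiplexed reporter units driven by exogenous chimeric NR-GAL4 proteins; 24 h compound exposure. Reporter mRNA measured by RT-PCR, 6-FAM primer extension, HpaI digestion and capillary electrophoresis; gain of signal fitted relative to DMSO.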

Test [4] concerns the target Peroxisome proliferator-activated receptor gamma (Homo sapiens) (UniProt P37231). As to the kind of experiment: ATG_PPARg_TRANS: Attagene TRANS-FACTORIAL HepG2 Assay for human Peroxisome Proliferator-activated Receptor-gamma (PPARg) (AID 2283007; active = hit-call score of the fitted dose curve at least 0.9, where 1 is the maximum). The method, boiled down: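 Endpoint reflects upward reporter mRNA change versus DMSO controls. Setup: transiently transfected HepG2, GAL4-UAS reporters driven by chimeric NR-Gal4, 24 h incubation, RT-PCR with capillary electrophoresis read-out.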

Test [5] has as its target Nuclear receptor subfamily 1 group I member 2 (Homo sapiens) (UniProt O75469). Description: ATG_PXR_TRANS: Attagene TRANS-FACTORIAL HepG2 Assay for human Pregnane X Receptor (PXR) (AID 2283008; active = hit-call score of the fitted dose curve at least 0.9, where 1 is the maximum). The procedure, abridged: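 HepG2 cells transiently transfected with GAL4-UAS reporter units and PXR-Gal4 chimera, exposed 24 h. Reporter mRNA quantified by RT-PCR, fluorescent labelling, HpaI digestion and capillary electrophoresis; gain of signal vs DMSO.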

Test [6] addresses human Retinoic Acid Receptor gamma (RARg), RARG (gene 5916) (UniProt P13631). As to the kind of experiment: ATG_RARg_TRANS: Attagene TRANS-FACTORIAL HepG2 Assay for human Retinoic Acid Receptor gamma (RARg) (AID 2283009; active = hit-call score of the fitted dose curve at least 0.9, where 1 is the maximum). The procedure, abridged: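 HepG2, RARg-GAL4 TRANS system, 24 h exposure; reporter mRNA by RT-PCR + CE fluorescence; increase over DMSO.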
For test [7], the target named is Myc proto-oncogene protein (Homo sapiens) (UniProt P01106). Description: ATG_Myc_CIS: Attagene CIS-FACTORIAL HepG2 Assay for human Myelocytomatosis (Myc) Proto-Oncogene Transcription Factor (AID 2282990). Conditions: HepG2, Attagene cis-reporter transcription factor activity; actives raise or lower the signal. The method, boiled down: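 Transiently transfected HepG2 cells bearing cis-promoter reporter units for endogenous transcription factors; 24 h exposure. Reporter mRNA measured by RT-PCR, 6-FAM primer extension, HpaI cut and capillary electrophoresis; bidirectional fit relative to DMSO.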

For test [8], the target named is human Retinoic Acid Receptor beta (RARb), RARB (gene 5915) (UniProt P10826). As to the kind of experiment: ATG_RARb_TRANS: Attagene TRANS-FACTORIAL HepG2 Assay for human Retinoic Acid Receptor beta (AID 2283004; active = hit-call score of the fitted dose curve at least 0.9, where 1 is the maximum). The procedure, abridged:
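Readout is reporter mRNA induction: RNA reverse-transcribed, PCR-amplified, FAM-labelled, HpaI-cut and resolved by capillary electrophoresis. Transiently transfected HepG2 cells carrying exogenous NR–Gal4 chimeras were dosed for 24 h; activity fitted upward relative to DMSO.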

The target of test [9] is human RAR-related Orphan Receptor beta (RORb), RORB (gene 6096) (UniProt Q92753). Description: ATG_RORb_TRANS: Attagene TRANS-FACTORIAL HepG2 Assay for human RAR-related Orphan Receptor beta (RORb) (AID 2283010; active = hit-call score of the fitted dose curve at least 0.9, where 1 is the maximum). The method, boiled down:
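In this TRANS-format test, human HepG2 cells express chimeric NR-Gal4 fusion proteins driving GAL4-UAS reporters. After 24 h dosing, reporter transcripts are measured by fluorescent RT-PCR/capillary electrophoresis, with DMSO as negative control.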

In test [10] the target is human Peroxisome Proliferator-activated Receptor alpha (PPARa), PPARA (gene 5465) (UniProt Q07869). Description: ATG_PPARa_TRANS: Attagene TRANS-FACTORIAL HepG2 Assay for human Peroxisome Proliferator-activated Receptor alpha (PPARa) (AID 2283001; active = hit-call score of the fitted dose curve at least 0.9, where 1 is the maximum). The procedure, abridged:
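Measures transcriptional activity of an exogenous chimeric PPARa-Gal4 protein in transiently transfected HepG2 cells after 24 h dosing. Reporter mRNA quantified via RT-PCR and capillary electrophoresis; DMSO served as negative control.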

A short description of test [11]: ATG_NRF2_ARE_CIS: Attagene CIS-FACTORIAL HepG2 Assay for human Nuclear Factor Erythroid 2 Related Factor 2 (NFR2) response to Antioxidant Response Elements (ARE) (AID 2282992).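 For AC50: reporter mRNA level measured by RT-PCR and capillary electrophoresis fluorescence.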 Conditions: HepG2 Attagene ARE/NRF2 reporter, transcription factor activity; actives raise or lower the signal. The procedure, abridged: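 HepG2 cells transiently transfected with multiplexed cis-element reporter constructs, 24 h after chemical dosing; reporter mRNA quantified by RT-PCR, fluorescent primer extension, HpaI digestion and capillary electrophoresis. Bidirectional fit relative to DMSO.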

The target in test [12] is Cellular tumor antigen p53 (Homo sapiens) (UniProt P04637). Description: ATG_p53_CIS: Attagene CIS-FACTORIAL HepG2 Assay for human p53 Transcription Factor (AID 2282994). Conditions: HepG2 p53 cis-element reporter, Attagene mRNA; actives raise or lower the signal. The method, boiled down:
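HepG2 cells transiently transfected with cis-regulated multiple reporter transcription units, dosed 24 h. Reporter mRNA measured by RT-PCR, 6-FAM primer extension, HpaI digestion and capillary electrophoresis; bidirectional fit relative to DMSO.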

Test [13] concerns the target Retinoic acid receptor alpha (Homo sapiens) (UniProt P10276). As to the kind of experiment: ATG_RARa_TRANS: Attagene TRANS-FACTORIAL HepG2 Assay for human Retinoic Acid Receptor alpha (RARa) (AID 2283005; active = hit-call score of the fitted dose curve at least 0.9, where 1 is the maximum). The procedure, abridged: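 HepG2 transiently transfected with multiplex GAL4-UAS reporter units including a human RARa–GAL4 chimera; 24 h compound exposure. Reporter mRNA quantified by RT-PCR, 6-FAM labeling and capillary electrophoresis; gain of signal versus DMSO.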

Test [14] in a line: BSK_3C_TissueFactor: BioMAP Diversity Plus: 3C Assay for Tissue Factor Biomarker Activity (AID 2282997). The conditions noted are these: BioMAP 3C HUVEC, tissue factor biomarker readout; actives raise or lower the signal. The method, boiled down:
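Human vascular primary cells (umbilical vein endothelium) received test chemical; Tissue Factor was determined by ELISA at 24 h, and both gain and loss of signal versus DMSO were fitted.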

Test [15] in a line: BSK_3C_uPAR: BioMAP Diversity Plus: 3C Assay for Urokinase-type plasminogen activator receptor (uPAR) Biomarker Activity (AID 2282998). Conditions: BioMAP 3C HUVEC, uPAR biomarker ELISA; actives raise or lower the signal. The procedure, abridged:
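HUVEC primary cells; 24 h post-dose; uPAR by ELISA; gain or loss of signal fitted bidirectionally vs DMSO baseline.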

Test [16] can be described thus: BSK_4H_Eotaxin3: BioMAP Diversity Plus: 4H Assay for Eotaxin 3 Biomarker Activity (AID 2283000).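 Note: CCL26 protein level quantified by ELISA in parallel with SRB cytotoxicity check.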 Conditions: primary human endothelial cells (HUVEC); actives raise or lower the signal. The procedure, abridged: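 Readout is Eotaxin-3 (CCL26) level by ELISA in primary human umbilical vein endothelial cells harvested 24 h after chemical exposure; activity fitted in both directions against DMSO control.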

Read-out in test [17]: Intercellular Adhesion Molecule 1 (ICAM1), ICAM1 (gene 3383)
Description: BSK_3C_ICAM1: BioMAP Diversity Plus: 3C Assay for Intercellular Adhesion Molecule 1 (ICAM1) Biomarker Activity (AID 2283003). The conditions noted are these: primary human endothelial cells (HUVEC); actives raise or lower the signal. The procedure, abridged:
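Human vascular endothelial primary cells, 3C conditions, 24 h treatment. ICAM-1 by ELISA.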

Test [18] in a line: BSK_3C_Proliferation: Cell Proliferation Assessment in the BioMAP Diversity Plus: 3C Assay (AID 2283006).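 For AC50: potency may reflect either rise or fall in cell number versus DMSO.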 The conditions noted are these: primary human endothelial cells (HUVEC). The method, boiled down: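 Proliferation of human vascular endothelial primary cells after 48 h dosing, quantified as SRB-stained protein at 560 nm relative to DMSO.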

SMILES strings stand for the structures. Values joined by “and” are separate entries in the source; they are usually repeats but may differ in a detail not shown here. Identical values can stand only once. Records with an inconclusive call do not appear. The source holds several records for some structures; these can differ, active in one and inactive in another. Active and inactive are the calls of the source. Rule for the calls, unless noted: active = hit-call score of the fitted dose curve at least 0.9, where 1 is the maximum; inactive = score below 0.9.

In PubChem BioAssay (EPA / NIEHS) one finds outcome and AC50 data, which are given here for twelve compounds.

Nuclear receptor subfamily 1 group I member 2 (Homo sapiens), sequence (O75469 whole entry, looked up, the tested form may be a part): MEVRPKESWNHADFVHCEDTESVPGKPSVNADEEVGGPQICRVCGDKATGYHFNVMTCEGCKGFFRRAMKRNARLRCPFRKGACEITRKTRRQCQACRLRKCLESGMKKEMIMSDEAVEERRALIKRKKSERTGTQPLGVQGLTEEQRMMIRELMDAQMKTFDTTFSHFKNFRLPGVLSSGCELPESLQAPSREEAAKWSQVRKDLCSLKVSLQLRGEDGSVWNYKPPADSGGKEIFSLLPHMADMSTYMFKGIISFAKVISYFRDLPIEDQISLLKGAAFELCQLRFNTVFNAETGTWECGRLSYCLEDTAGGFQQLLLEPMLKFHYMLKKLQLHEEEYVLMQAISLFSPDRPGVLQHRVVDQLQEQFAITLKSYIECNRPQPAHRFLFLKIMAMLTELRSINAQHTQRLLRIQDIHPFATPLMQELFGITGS
Cellular tumor antigen p53 (Homo sapiens), sequence (P04637 whole entry, looked up): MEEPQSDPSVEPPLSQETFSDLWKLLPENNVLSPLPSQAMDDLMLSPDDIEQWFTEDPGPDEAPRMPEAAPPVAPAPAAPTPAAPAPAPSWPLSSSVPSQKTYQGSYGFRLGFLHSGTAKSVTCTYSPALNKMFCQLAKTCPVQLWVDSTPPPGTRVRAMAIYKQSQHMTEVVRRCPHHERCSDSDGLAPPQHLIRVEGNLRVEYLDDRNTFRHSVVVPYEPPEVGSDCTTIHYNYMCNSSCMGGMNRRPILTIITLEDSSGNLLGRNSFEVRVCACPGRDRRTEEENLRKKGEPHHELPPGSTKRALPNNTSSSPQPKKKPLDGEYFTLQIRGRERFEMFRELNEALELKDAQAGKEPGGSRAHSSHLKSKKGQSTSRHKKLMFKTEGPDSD
human Retinoic Acid Receptor beta (RARb), RARB (gene 5915), sequence (P10826 whole entry, looked up, the tested form may be a part): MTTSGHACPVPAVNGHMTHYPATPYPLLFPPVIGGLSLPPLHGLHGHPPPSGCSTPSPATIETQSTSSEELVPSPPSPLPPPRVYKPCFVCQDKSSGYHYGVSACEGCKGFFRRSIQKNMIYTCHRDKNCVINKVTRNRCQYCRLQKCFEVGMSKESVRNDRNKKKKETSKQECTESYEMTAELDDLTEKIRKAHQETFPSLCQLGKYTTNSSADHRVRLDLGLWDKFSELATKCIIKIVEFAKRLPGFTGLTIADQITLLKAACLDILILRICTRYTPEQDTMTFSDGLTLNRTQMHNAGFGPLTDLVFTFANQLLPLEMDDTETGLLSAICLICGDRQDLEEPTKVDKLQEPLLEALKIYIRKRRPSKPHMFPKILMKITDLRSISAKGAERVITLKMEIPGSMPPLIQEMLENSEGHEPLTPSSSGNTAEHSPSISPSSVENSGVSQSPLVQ
human Peroxisome Proliferator-activated Receptor delta (PPARd), PPARD (gene 5467), sequence (Q03181 whole entry, looked up, the tested form may be a part): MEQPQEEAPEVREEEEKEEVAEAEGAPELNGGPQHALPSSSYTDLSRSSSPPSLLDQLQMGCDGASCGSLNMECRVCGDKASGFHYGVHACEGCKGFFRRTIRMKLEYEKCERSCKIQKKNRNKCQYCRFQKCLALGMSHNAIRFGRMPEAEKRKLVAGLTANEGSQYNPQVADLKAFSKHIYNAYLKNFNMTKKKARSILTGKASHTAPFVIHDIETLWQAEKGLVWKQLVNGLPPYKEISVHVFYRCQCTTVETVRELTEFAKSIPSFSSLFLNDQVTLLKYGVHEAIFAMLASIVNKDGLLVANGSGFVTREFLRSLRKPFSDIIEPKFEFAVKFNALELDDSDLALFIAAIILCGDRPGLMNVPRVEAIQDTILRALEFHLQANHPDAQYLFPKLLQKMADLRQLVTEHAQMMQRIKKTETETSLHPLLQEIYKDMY
Myc proto-oncogene protein (Homo sapiens), sequence (P01106 whole entry, looked up): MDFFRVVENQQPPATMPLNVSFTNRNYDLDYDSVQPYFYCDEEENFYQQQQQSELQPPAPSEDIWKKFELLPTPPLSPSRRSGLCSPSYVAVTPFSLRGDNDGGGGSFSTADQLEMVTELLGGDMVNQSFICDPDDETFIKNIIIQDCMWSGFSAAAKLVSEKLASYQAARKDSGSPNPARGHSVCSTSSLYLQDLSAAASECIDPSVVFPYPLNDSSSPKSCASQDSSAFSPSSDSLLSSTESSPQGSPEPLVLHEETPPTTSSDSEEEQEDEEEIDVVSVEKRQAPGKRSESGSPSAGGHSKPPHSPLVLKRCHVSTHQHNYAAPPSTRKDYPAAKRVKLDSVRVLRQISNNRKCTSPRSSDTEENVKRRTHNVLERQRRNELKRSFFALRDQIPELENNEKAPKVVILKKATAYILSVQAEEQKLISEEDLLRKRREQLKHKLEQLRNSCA
human Retinoic Acid Receptor gamma (RARg), RARG (gene 5916), sequence (P13631 whole entry, looked up, the tested form may be a part): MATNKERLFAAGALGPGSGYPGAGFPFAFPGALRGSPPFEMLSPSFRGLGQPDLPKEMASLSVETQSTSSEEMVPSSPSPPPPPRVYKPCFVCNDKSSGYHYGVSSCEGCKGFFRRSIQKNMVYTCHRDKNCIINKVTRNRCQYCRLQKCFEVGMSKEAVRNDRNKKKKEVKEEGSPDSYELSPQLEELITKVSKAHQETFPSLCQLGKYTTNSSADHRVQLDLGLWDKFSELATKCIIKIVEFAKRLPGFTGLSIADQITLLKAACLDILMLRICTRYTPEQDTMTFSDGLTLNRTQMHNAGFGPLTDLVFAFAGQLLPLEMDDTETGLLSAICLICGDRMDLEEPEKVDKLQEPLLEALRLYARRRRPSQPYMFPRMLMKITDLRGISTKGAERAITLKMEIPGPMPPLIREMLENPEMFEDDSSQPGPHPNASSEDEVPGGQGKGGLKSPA
Peroxisome proliferator-activated receptor gamma (Homo sapiens), sequence (P37231 whole entry, looked up, the tested form may be a part): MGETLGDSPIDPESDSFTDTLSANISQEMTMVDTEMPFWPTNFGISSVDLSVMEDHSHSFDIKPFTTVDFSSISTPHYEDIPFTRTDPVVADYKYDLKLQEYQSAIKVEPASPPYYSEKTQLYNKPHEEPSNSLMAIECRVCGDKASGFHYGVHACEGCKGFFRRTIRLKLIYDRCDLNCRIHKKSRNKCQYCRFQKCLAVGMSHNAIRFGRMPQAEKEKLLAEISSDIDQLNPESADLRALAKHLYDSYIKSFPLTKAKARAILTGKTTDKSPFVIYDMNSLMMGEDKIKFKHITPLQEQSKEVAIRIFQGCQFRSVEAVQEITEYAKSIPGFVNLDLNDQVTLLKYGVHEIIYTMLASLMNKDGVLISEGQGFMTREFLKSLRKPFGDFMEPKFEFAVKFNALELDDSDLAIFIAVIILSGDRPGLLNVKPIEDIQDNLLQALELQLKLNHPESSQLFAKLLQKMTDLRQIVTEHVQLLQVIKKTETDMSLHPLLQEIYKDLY
human RAR-related Orphan Receptor beta (RORb), RORB (gene 6096), sequence (Q92753 whole entry, looked up, the tested form may be a part): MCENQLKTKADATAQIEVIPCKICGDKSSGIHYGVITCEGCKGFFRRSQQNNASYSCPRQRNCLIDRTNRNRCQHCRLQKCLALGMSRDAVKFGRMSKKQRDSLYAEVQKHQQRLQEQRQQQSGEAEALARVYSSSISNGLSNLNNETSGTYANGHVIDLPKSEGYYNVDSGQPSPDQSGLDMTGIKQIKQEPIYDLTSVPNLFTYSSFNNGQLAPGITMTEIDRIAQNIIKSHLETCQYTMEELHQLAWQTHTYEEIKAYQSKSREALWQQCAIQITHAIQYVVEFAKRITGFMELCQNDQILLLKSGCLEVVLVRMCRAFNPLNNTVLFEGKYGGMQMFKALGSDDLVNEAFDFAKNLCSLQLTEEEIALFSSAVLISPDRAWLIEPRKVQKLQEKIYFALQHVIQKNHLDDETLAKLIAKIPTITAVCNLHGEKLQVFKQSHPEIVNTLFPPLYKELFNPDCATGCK
human Peroxisome Proliferator-activated Receptor alpha (PPARa), PPARA (gene 5465), sequence (Q07869 whole entry, looked up, the tested form may be a part): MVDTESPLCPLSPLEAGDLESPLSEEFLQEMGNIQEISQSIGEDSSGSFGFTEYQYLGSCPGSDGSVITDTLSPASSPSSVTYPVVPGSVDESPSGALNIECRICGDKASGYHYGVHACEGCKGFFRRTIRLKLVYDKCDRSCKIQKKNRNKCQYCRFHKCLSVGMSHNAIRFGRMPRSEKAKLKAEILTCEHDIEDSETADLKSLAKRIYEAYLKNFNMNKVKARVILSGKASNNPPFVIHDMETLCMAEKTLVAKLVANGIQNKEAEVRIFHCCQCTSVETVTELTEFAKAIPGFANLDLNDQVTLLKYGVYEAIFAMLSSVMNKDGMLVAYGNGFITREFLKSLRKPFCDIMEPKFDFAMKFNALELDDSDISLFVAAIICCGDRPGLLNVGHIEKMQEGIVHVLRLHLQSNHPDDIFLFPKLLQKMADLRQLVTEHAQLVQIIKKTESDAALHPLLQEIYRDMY
Retinoic acid receptor alpha (Homo sapiens), sequence (P10276 whole entry, looked up, the tested form may be a part): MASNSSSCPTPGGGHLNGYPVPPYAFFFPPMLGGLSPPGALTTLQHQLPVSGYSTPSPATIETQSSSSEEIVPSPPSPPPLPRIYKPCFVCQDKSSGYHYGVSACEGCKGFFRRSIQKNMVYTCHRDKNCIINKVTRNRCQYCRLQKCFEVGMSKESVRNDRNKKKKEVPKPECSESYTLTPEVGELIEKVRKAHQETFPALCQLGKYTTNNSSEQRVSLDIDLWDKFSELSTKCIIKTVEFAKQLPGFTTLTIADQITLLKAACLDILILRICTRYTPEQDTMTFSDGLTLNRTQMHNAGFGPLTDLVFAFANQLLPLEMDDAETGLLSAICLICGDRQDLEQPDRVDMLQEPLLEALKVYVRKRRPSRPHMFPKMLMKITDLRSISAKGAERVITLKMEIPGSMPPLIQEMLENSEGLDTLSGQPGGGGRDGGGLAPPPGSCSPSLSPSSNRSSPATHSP

With `CCc1ccccc1O`, the result in test [1], in test [2], in test [3], in [4] and in test [6] was inactive. For the same compound, the AC50 in test [5] is 15.7 µM (active).
Turning to `c1cc[nH]c1`, the compound was classed as inactive in test [7], in test [1], in test [2], in test [8], in test [4] and in test [6]. Moreover, the call in test [9] was inactive.
On to `CC(C)c1c(C(=O)Nc2ccccc2)c(-c2ccccc2)c(-c2ccc(F)cc2)n1CC[C@@H](O)C[C@@H](O)CC(=O)O`, for which the compound was classed as inactive in test [7], in test [2], in [10] and in test [3]. Moreover, the AC50 in test [4] is 20.3 µM (active) and 19.6 µM (active); in [5], 9.99 µM (active).
Consider `CCCCCCCCCCCCCCCC(=O)OC`, for which the call in [7], in [11], in test [2], in test [12], in test [10] and in test [3] was inactive. Further, the call in test [8], in test [13], in test [4], in [5] and in [6] was inactive.
As for `Cc1ccccc1C(OCCN(C)C)c1ccccc1` (stereo unspecified), the AC50 in test [2] is 119 µM (active); in test [12] it was 52.6 µM (active) and 88.3 µM (active). Further, the compound was called inactive in test [2], in test [10], in test [3], in test [5] and in test [6].
As to `O=C(O)C(=O)O`, the compound was called inactive in test [7], in test [1], in test [2], in test [10], in test [8] and in [5]. Besides, in test [9], the outcome was inactive.
`O=CC(F)(F)C(F)(F)C(F)(F)F`: the outcome in test [7], in test [1], in test [2], in test [12], in test [3] and in [4] was inactive. In addition, the compound was called inactive in [5] and in test [9].
Consider `CCCCCCCCC(C)=O`, for which the outcome in [1], in [11], in test [2], in test [3] and in test [5] was inactive.
Take `O=C(CCCN1CCC(O)(c2ccc(Cl)cc2)CC1)c1ccc(F)cc1`: the outcome in test [7], in test [16] and in test [17] was inactive. The AC50 in test [2] was 47.9 µM (active); in [14], 15.6 µM (active); in test [15], 20 µM (active); in [18] it was 7.3 µM (active).
As to `CCCCCCCC(OC)OC`, the outcome in test [7], in test [11], in test [2], in [12], in test [3] and in test [4] was inactive.
`CN(Cc1cnc2nc(N)nc(N)c2n1)c1ccc(C(=O)N[C@@H](CCC(=O)O)C(=O)O)cc1`: the result in [7], in test [2], in test [14], in [15], in [16] and in test [17] was inactive. Further, the result in test [8], in [13], in test [18], in test [4], in [6] and in test [9] was inactive.
With `c1cc2cccc3c4cccc5cccc(c(c1)c23)c54`, the compound was called inactive in test [7], in test [2], in test [10], in test [3], in test [8] and in test [4]. Further, the compound was called inactive in test [5] and in [9]. In addition, the AC50 in [11] was 19.8 µM (active).

For orientation: AC50 means the concentration at which the activity in the assay is half-maximal.
